Results as given in PubChem BioAssay (NCI).
About 83,000 compounds went through this panel and 20% of them were active in at least one assay; those are over-represented in the sample as a whole.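 Testing used 96-well plates and a 48-hour single-concentration exposure. Example: -40 means 40% of the starting cells died.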 Values without a mark were called inactive. Active and inactive are the calls of the source. Rule for the calls: active = growth percent below 10; inactive = the rest.

Tested on: HL-60(TB) leukemia
Test: NCI-60 one-dose screen, 48 h (100 = growth as untreated, 0 = no growth, -100 = all killed)
Conditions: 10 µM unless noted

SMILES | growth
O=C(COCc1c(-c2ccccc2)no[n+]1[O-])Nc1nc(-c2ccc(Cl)cc2)cs1 | 119%
CC/C=C\C[C@H]1C/C=C2/C(=O)C=C[C@H]2C/C=C\CCCC(=O)O1 | 7.94% (active)
O=C(Nc1ccc(OS(=O)(=O)c2ccc(F)cc2)cc1)C12CC3CC(CC(C3)C1)C2 | 52.7%
C=C(C)[C@@H]1CC[C@]2(C)[C@H](CC=C3[C@@H]4CC(C)(C)CC[C@]4(C(N)=O)CC[C@]32C)[C@@]1(C)CCC#N | 16%
O=C1c2cccnc2-c2ncccc21 | 95.4% [100 µM]
Cn1cnc([N+](=O)[O-])c1N1c2ccncc2Sc2ccncc21 | 87.5%
CCCOc1ccc(-c2nc(-c3ccc(N)cc3)cs2)cc1 | 56.7%
C=C(C)[C@@H]1CC[C@]2(C(=O)OCCOCCOCC[P+](c3ccccc3)(c3ccccc3)c3ccccc3)CC[C@]3(C)[C@H](CC[C@@H]4[C@@]5(C)CC[C@H](C)C(C)(C)[C@@H]5CC[C@]43C)[C@@H]12 | -72.5% (active)
COc1ccc(-c2cc(-c3nnc(SCC(=O)Nc4ccc(/C(C)=N\O)cc4)n3-c3ccccc3)c3cc(OC)ccc3n2)cc1 | 31.8%
COc1cccc(-c2cc(C(=O)Nc3ccc(/C=C/c4ccc(OC5CCN(C)CC5)cc4)cc3)ccc2OC)c1 | 9.98% (active)
COC(=O)c1oc2c(C(C)=O)c(OCCN3CCCCC3)ccc2c1C | 110%
Cc1cc2nc3[nH]c4ccccc4c3nc2cc1C | 55.2%
COc1ccc(CCn2cncc2-c2c[nH]c3ccccc23)cc1 | 93.5%
Cn1cc(-c2csc(-c3c[nH]c4ncccc34)n2)c2cc(F)cnc21 | 79.8%
O=[N+]([O-])c1ccc(S(=O)(=O)N2CCN(c3ccnc4cc(Cl)ccc34)CC2)c([N+](=O)[O-])c1 | 75.7%
Cc1cc(NN=C(c2ccc(O)cc2)c2ccc(O)cc2)c([N+](=O)[O-])cc1[N+](=O)[O-] | 66.9%
COc1cc(-c2ccc(NC(=O)NC3CC3)c(OC)c2)ccc1NC(=O)NC1CC1 | 43.6%
CN(C)CCN=c1nc2c(c(N)n1-c1ccccc1)c(=S)n(-c1ccccc1)c(=S)n2-c1ccccc1 | 36.6%
Cc1cc(C#Cc2ccccc2)ccc1-n1c(/C=C/c2cc(O)ccc2O)nc2ccccc2c1=O | -11.9% (active)
COc1cc2ncnc(Nc3ccc(O)cc3)c2cc1OC | 83.5%
NC(CSC(c1ccccc1)(c1ccccc1)c1cccc2ccccc12)C(=O)O (stereo not given) | 88.5%
CCCCCCCCCCN1CCC(N2CCCCC2)CC1 | -57.7% (active)

SMILES | growth
COc1ccc(Nc2nc(SC)nc(-c3cccc([N+](=O)[O-])c3)c2C#N)cc1 | 112%
CCCCCC1CCCCN1C(=O)OCC (stereo not given) | 77.5%
CCN(CC)c1ccc(C(=N)c2ccc(N(C)C)cc2)cc1 | 11.1%
COc1ccccc1CNCCCN1C(=O)c2ccc3c4c(ccc(c24)C1=O)C(=O)N(CCCNCCCCNCCCN)C3=O | -54.4% (active)
COC(=O)[C@H](Cc1ccc(O)cc1)NC(=O)[C@@H](OC)[C@@H]1Cc2cc3cc(OC4CC(OC5CC(O)C(O)C(C)O5)C(O)C(C)O4)c(C)c(O)c3c(O)c2C(=O)[C@H]1OC1CC(OC2CC(OC3CC(C)(O)C(O)C(C)O3)C(O)C(C)O2)C(O)C(C)O1 (stereo not given in full) | 8.2% (active)
C=CCNc1ccccc1 | 125%
Oc1ccc(/C=N/Nc2nc3ccccc3s2)c(O)c1 | 0.859% (active)
COc1ccccc1/C=C\C(=O)c1ccccc1 | 48.3%
C=C[C@@]1(C)CC(=O)[C@@H](C(C)(C)c2cn(C)c3ccc(Br)cc23)C[C@@H]1O[Si](C)(C)C(C)(C)C | 106%
O=C(Nc1ncc(Cc2cc(Cl)ccc2Cl)s1)c1cccs1 | 86.1%
NC(=N\N=C/c1ccc(Cl)cc1Cl)/C(N)=N\N=C/c1ccc(Cl)cc1Cl | 79.7%
CN1CCN(c2cc(F)c(NC3=C(Cl)C(=O)c4ncccc4C3=O)c(F)c2)CC1 | -26.4% (active)
COc1cccc(C2C(C#N)=C(N)Oc3c2ccc2ccccc32)c1 (stereo not given) | -30.3% (active)
O=C(N/N=C/c1ccc2c(c1)OCO2)c1cnn2c1NC(c1ccccc1)C2 (stereo not given) | 56.3%
CCNCCNc1cc(-c2ccc(C(=O)OC)cc2)c(C#N)c2nc3ccccc3n12 | -57.2% (active)
COc1ccc(/C(=C\c2ccc3c(c2)OCO3)C(=O)Nc2nc3ccccc3s2)cc1OC | 92%
N#Cc1cnc2cc(OC[C@@H](O)CO)c(NC(=O)CC3CSSC3)cc2c1Nc1ccc(OCc2cccc(F)c2)c(Cl)c1 | -56.4% (active)
C#CCOc1ccc(C2=NN(CC3CC3)C3N=C(Cl)c4ncn(CC5CC5)c4N23)cc1OCC#C (stereo not given) | 99.1%
CCC(=O)Sc1ccccc1C(=O)Nc1ccc(Cl)cc1 | 37.6%
C/C(=N\NC(=S)N1CCCCC1)c1ccccn1 | -21.6% (active)
CC(CC(CCC(=O)O)(c1ccccc1)c1ccccc1)N(C)C (stereo not given) | 109%
CCN(CC)Cc1cc(C=C2C(=O)NC(=S)NC2=O)cc(OC)c1O | 106%

SMILES | growth
CC(=O)Nc1nccs1 | 103%
C#C[C@]1(O)CC[C@H]2[C@@H]3CC=C4c5nc(N)sc5CC[C@]4(C)[C@H]3CC[C@@]21C | 87.5%
C=CCN=C(N)SCCCCCCSC(N)=NCC=C | 75.8%
CC1(C)CNC(=O)N1 | 101%
C#CCn1cc(C=C2C(=O)NC(=O)NC2=O)c2cc(Cl)ccc21 | 59.9%
CCOC(=O)CC1CSC(Nc2ccccc2)=N1 (stereo not given) | 102%
COc1ccc(OC)c(/C=C/c2nnc(Nc3ccc(Cl)cc3)o2)c1 | 80.6%
O=C(O)c1ccc(NCc2cn(-c3ccc(C(F)(F)F)cc3)nc2-c2ccc(C(=O)O)cc2)cc1 | 104%
O=C(O)C(=O)O | 151%
ClCc1cccc2c(CCl)cccc12 | 48.2%
O=[N+]([O-])C1CC2C=CC1C2 (stereo not given) | 97.6%
COc1ccccc1-n1c(-c2cc(O)ccc2C)cn2c3c(=O)[nH]c(=O)n(C)c3nc12 | 110%
O=C(CNC(=O)c1cccc2ccccc12)Nc1ccccc1Oc1cccc(O)c1 | -24.1% [5 µM] (active)
C=C(C)[C@@H]1CC[C@]2(C(=O)N3CCCNCC3)CC[C@]3(C)[C@H](CC[C@@H]4[C@@]5(C)CCC(=O)C(C)(C)[C@@H]5CC[C@]43C)[C@@H]12 | 67.4%
CCCCC1=c2c([nH]c3ccc(OC)cc23)=NC2C=CC=NC12 (stereo not given) | 80.5%
O=C(/C=C/c1ccco1)c1ccc(Nc2ccnc3cc(Cl)ccc23)cc1 | 6.28% (active)
COc1ccc(CCO)cc1 | 64.3%
COc1cc(-c2ccc(N=Nc3c(O)c(C(=O)Nc4ccccc4OC)cc4ccccc34)c(OC)c2)ccc1N=Nc1c(O)c(C(=O)Nc2ccccc2OC)cc2ccccc12 | 79.2%
Cc1cccc(C)c1NCc1nnc(-c2ccco2)o1 | 97.5%
O=C1c2c(c3c4ccccc4n(CCCCCCN4CCOCC4)c3c3[nH]c4ccccc4c23)C(=O)N1O | 77.7%
CC(=O)c1ccc2oc(=O)n(Cc3ccc(C#N)cc3)c(=O)c2c1 | 109%
COc1ccc(-c2ccc(-c3ccc(C(=N)N)nc3)s2)cc1 | -47.3% (active)

SMILES | growth
COc1cc(NCCCCCN=C(N)NC(N)=NC(C)C)c2ncccc2c1 | 1.51% (active)
NC(=O)c1ccc(-c2cccc3c(=O)nc(N4CCOCC4)oc23)cc1 | 97.5%
CCCCCCCCCCCCC1CCC/C=C\CCC(=O)O1 (stereo not given) | 88.6%
N=C(N)c1nn(C2OC(CO)C(O)C2O)c2nc[nH]c(=O)c12 (stereo not given) | -25.2% (active)
COc1ccc(/C(=N\O)c2cc(OC)c(OC)c(OC)c2)c(OC)c1N | -23.8% (active)
O=C(c1nc2ccccc2[nH]1)C1C(c2cccc([N+](=O)[O-])c2)C2CC3CCCCC3N2[C@@]12C(=O)Nc1cc(Cl)ccc12 (stereo not given in full) | 4.05% (active)
CCCCCCN1CCN(Cc2ccc(N(CC)CC)cc2)C(=O)C1=O | -19.1% (active)
CCCCCC(CCCCC)C(=O)O | 90.4%
CCS/C(Nc1ccccc1)=C(\C#N)C(=O)Nc1ccc(OC)cc1 | -15.6% (active)
CS(=O)(=O)c1nnc(-c2ccccc2)s1 | 64.8%
CNc1nc2ncc(-c3c(C)noc3C)cc2n1Cc1ccccc1 | 8.97% (active)
COc1cc2c(C#N)n3c(c2cc1OC)C(=O)C(c1ccccc1)Oc1ccccc1-3 (stereo not given) | 61.1%
O=C(OCc1ccc2c(Br)cc(Br)c(O)c2n1)N1CCN(C(=O)c2cc3ccccc3[nH]2)CC1 | 53.9%
COc1cc2ncnc(Nc3ccc(S(=O)(=O)Nc4nccs4)cc3)c2cc1OCCCN1CCOCC1 | 112%
N#Cc1ncc(-c2cc(F)ccc2F)c(NC2CCCCCC2)n1 | 86.9%
N#Cc1nn(-c2ccccn2)c(N)c1C#N | 96.1%
COc1ccc(NC(=O)c2sc3nc4c(cc3c2N)C(O)CCC4)cc1 (stereo not given) | 93.2%
O=C(CC12CC3CC(CC(C3)C1)C2)NCCOCCOCCOCCNC(=O)c1cc2c(o1)C(=O)c1ccccc1C2=O | -7.22% (active)
Cc1cn(-c2cc(NC(=O)c3ccc(C)c(Nc4nccc(-c5cccnc5)n4)c3)cc(C(F)(F)F)c2)cn1 | 53.3%
